Measured values taken from PubChem BioAssay.
The source made the active and inactive calls. Unless noted, no rule for the calls is given here.

Key:
[1] = A549 cell viability effects, profiling panel, calcein-AM fluorescence, 48 h, basal (AID 1162); conditions: higher = more signal; also: test concentration not given here
[2] = adipocyte viability effects, profiling panel, cell-based, 3T3-L1 adipocytes, calcein-AM fluorescence, 48 h, basal (AID 1163); conditions: 3T3-L1 adipocytes viability, higher = more signal; also: test concentration not given here
[3] = HepG2 cell viability effects, profiling panel, calcein-AM fluorescence, 48 h, basal (AID 1164); conditions: higher = more signal; also: test concentration not given here
[4] = MM1S cell viability effects, profiling panel, calcein-AM fluorescence, 48 h, basal (AID 1165); conditions: higher = more signal;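 also: viability of MM1S multiple myeloma cells under basal unstimulated conditions; test concentration not given here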
[5] = basal RPMI8226 viability, no added stimulus, profiling panel, cell-based, calcein-AM fluorescence, 48 h, PK04 Diversity Set (AID 1166); conditions: RPMI8226 myeloma viability, higher = more signal;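 also: cells grown under basal conditions without added stimulus; test concentration not given here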
[6] = basal HepG2 mitochondrial membrane potential changes, profiling panel, cell-based, JC-1 fluorescence, 24 h, 100 nL compound (AID 1167); conditions: higher = more signal; also: test concentration not given here
[7] = basal 3T3-L1 adipocyte mitochondrial potential changes, profiling panel, cell-based, JC-1 fluorescence, 3T3-L1 adipocytes, 24 h, 100 nL compound (AID 1168); conditions: JC-1 mitochondrial fluorescence, higher = more signal, called active from +8 up or from −8 down; also: test concentration not given here
[8] = basal RPMI8226 mitochondrial membrane potential changes, profiling panel, cell-based, JC-1 fluorescence, 24 h, 100 nL compound (AID 1169); conditions: RPMI8226 myeloma, JC-1 mitochondrial potential fluorescence, higher = more signal; also: test concentration not given here
[9] = basal MM1S mitochondrial membrane potential changes, profiling panel, cell-based, JC-1 fluorescence, 24 h, 100 nL compound (AID 1170); conditions: higher = more signal; also: test concentration not given here
[10] = A549 lung cancer cell viability effects, profiling panel, resazurin fluorescence, 24 h, PK04 Diversity Set (AID 1171); conditions: higher = more signal, called active from +8 up or from −8 down; also: test concentration not given here
[11] = HepG2 liver cancer cell viability effects, profiling panel, resazurin fluorescence, 24 h, PK04 Diversity Set (AID 1172); conditions: higher = more signal; also: test concentration not given here
[12] = basal S. cerevisiae growth modulation, no modifier, primary screen, OD600, strain BY4716, 24 h, basal condition (AID 1173); conditions: OD600, 24 h, higher = more signal, called active from +8 up or from −8 down
[13] = MM1S myeloma cell viability, profiling panel, resazurin fluorescence, basal, 24 h, PK04 Diversity Set (AID 1174); conditions: higher = more signal, called active from +8 up or from −8 down;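 also: MM1S multiple myeloma cell line; test concentration not given here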
[14] = target: Dihydroorotate dehydrogenase (quinone), mitochondrial (Plasmodium falciparum (isolate 3D7)) (UniProt Q08210); assay: PfDHODH enzyme inhibitors, primary screen, biochemical, C-terminal His tag, absorbance 600 nm (AID 1175); conditions: DCIP absorbance 600 nm, higher = more signal, called active from +8 up or from −8 down;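 also: recombinant parasite enzyme with a five histidine tag at its C terminus; test concentration not given here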
[15] = P. aeruginosa biofilm formation inhibitors, primary screen, strain PAO1, LB-PBS medium, absorbance 600 nm (AID 1176); also: test concentration not given here; conditions: P. aeruginosa PAO1 growth/biofilm, A600, 12 h; higher = more signal
[16] = S. cerevisiae RM11-1a growth modifiers, primary screen, strain RM11-1a, OD600, basal, 24 h (AID 1177); conditions: OD600, 24 h, higher = more signal, called active from +8 up or from −8 down;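 also: cultures grown under basal conditions with no added stressor; test concentration not given here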
[17] = E. coli acrAB mutant growth effects, primary screen, E. coli filamentation inducers, strain DRC39, OD650, 24 h (AID 1178); conditions: higher = more signal, called active from +8 up or from −8 down;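 also: growth measured as culture turbidity by optical density at 650 nm; test concentration not given here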
[18] = E. coli acrAB mutant growth effects, primary screen, E. coli filamentation inducers, strain DRC39, OD650, 48 h (AID 1179);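 also: screen aims at cell division blockers that make cells filament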; conditions: E. coli DRC39 delta-acrAB growth, higher = more signal, called active from +8 up or from −8 down
[19] = RPMI8226 myeloma cell viability, profiling panel, resazurin fluorescence, basal, 24 h, PK04 Diversity Set (AID 1180); conditions: higher = more signal;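 also: RPMI8826 multiple myeloma cell line at 5000 cells per well; test concentration not given here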
[20] = target: E3 ubiquitin-protein ligase XIAP (Homo sapiens) (UniProt P98170); assay: XIAP binders, primary screen, biophysical, small-molecule microarray, fluorescence 635 nm (AID 1181); conditions: small-molecule microarray binding, higher = more signal;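 also: score merges 667 nm emission and signal to noise over triplicate slides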
E3 ubiquitin-protein ligase XIAP (Homo sapiens), sequence (P98170 whole entry, looked up): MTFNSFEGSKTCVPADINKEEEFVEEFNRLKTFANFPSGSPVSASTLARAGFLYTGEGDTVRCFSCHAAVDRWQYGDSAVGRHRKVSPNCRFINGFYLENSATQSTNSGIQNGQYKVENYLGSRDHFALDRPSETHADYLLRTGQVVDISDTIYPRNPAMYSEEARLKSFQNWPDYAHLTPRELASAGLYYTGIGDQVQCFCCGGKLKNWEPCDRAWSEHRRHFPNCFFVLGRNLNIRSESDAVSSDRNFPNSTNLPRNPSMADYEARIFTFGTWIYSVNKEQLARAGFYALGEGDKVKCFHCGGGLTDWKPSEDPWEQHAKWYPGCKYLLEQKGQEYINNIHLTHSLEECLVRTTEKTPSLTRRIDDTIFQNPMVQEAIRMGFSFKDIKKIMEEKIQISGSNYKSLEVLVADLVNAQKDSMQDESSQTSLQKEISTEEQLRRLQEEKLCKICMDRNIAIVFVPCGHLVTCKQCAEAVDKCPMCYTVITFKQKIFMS

Dihydroorotate dehydrogenase (quinone), mitochondrial (Plasmodium falciparum (isolate 3D7)), sequence (Q08210 whole entry, looked up): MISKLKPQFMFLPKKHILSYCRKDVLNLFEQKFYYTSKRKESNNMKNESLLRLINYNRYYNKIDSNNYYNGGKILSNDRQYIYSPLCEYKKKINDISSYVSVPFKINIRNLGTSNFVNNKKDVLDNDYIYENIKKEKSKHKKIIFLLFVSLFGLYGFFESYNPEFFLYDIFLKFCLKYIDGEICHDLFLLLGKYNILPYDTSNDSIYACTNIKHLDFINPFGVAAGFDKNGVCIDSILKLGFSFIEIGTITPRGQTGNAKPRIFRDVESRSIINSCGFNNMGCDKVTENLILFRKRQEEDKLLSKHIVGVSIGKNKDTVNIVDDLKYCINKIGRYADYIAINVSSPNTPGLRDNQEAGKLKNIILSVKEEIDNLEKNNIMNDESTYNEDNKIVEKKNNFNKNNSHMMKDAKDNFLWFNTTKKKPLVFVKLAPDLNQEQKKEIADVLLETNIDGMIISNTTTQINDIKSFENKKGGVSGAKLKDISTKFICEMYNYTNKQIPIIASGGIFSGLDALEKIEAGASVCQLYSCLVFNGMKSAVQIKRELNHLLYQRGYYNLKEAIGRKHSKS

In the case of `COc1ccc(CCNC(=O)[C@@H]2c3ccccc3C(=O)N(Cc3cc(C(F)(F)F)cc(C(F)(F)F)c3)[C@H]2c2ccc(CO)cc2)cc1`, the z-score [1] is reported as 1.64, the z-score [2] is reported as 1.58 and the z-score [3] is reported as 1.17. The z-score [4] was -1.4, the z-score [5] was -0.35 and the z-score [6] was 1.61. The z-score [7] was -0.497 (inactive), the z-score [8] was -0.0116 and the z-score [9] was 0.29. The z-score [10] was 0.349 (inactive), the z-score [11] was 0.317 and the z-score [12] was -0.662 (inactive). The z-score [13] was -0.295 (inactive), the composite z-score [14] was -0.928 (inactive) and the z-score [15] was 0.279 (inactive). The z-score [16] was 0.864 (inactive), the z-score [17] was 0.619 (inactive) and the z-score [18] was 0.591 (inactive). The z-score [19] was 0.451 and the composite z-score [20] was -0.213.
With `COC(=O)Cn1c(C(=O)N(C)C)cc2c1C[C@H]1CN(C(=O)c3ccccc3)[C@@](Cc3ccc(F)cc3)(C(=O)OC)[C@@H]21` the z-score [1] was -0.0599, the z-score [2] was -1.23 and the z-score [3] was 0.0845. For the same compound, the z-score [4] was -1.38, the z-score [5] was -1.58 and the z-score [6] was 0.0394. For the same compound, the z-score [7] was -0.53 (inactive), the z-score [8] was 0.446 and the z-score [9] was -0.148. The z-score [10] was -0.421 (inactive), the z-score [11] was -0.836 and the z-score [12] was 2.15 (inactive). For the same compound, the z-score [13] was -0.702 (inactive), the composite z-score [14] was 0.289 (inactive) and the z-score [15] was 0.743 (inactive). For the same compound, the z-score [16] was 1.34 (inactive), the z-score [17] was -0.61 (inactive) and the z-score [18] was -0.582 (inactive). It also gave a z-score [19] of -0.795 and a composite z-score [20] of -0.13.
`O=C1O[C@H](c2ccccc2)[C@H](c2ccccc2)N2[C@H]1[C@@H](C(=O)Nc1nc3ccccc3s1)[C@]1(C(=O)Nc3ccc(C#CC4(O)CCCCCC4)cc31)[C@H]2c1ccccc1OCCO` showed a z-score [1] of -0.744, a z-score [2] of 0.248 and a z-score [3] of -1.54. For the same compound, the z-score [4] was -3.44, the z-score [5] was -4.15 and the z-score [6] was -2.82. The z-score [7] was 2.18 (inactive), the z-score [8] was -0.951 and the z-score [9] was -1.5. The z-score [10] was -2.21 (inactive), the z-score [11] was 0.162 and the z-score [12] was 1.49 (inactive). The z-score [13] was -3.4 (inactive), the composite z-score [14] was -1.28 (inactive) and the z-score [15] was 3.52 (inactive). For the same compound, the z-score [16] was 2.74 (inactive), the z-score [17] was -0.295 (inactive) and the z-score [18] was -0.508 (inactive). It also gave a z-score [19] of -5.13 and a composite z-score [20] of 0.25.
`CC(C)N1C(=O)c2ccccc2[C@@H](C(=O)NC2CC2)[C@@H]1c1ccc(CO)cc1` gave a z-score [1] of 0.798, a z-score [2] of 0.774 and a z-score [3] of 0.476. It also gave a z-score [4] of -0.0123, a z-score [5] of 0.282 and a z-score [6] of 0.507. The z-score [7] was 0.319 (inactive), the z-score [8] was 0.108 and the z-score [9] was 0.0665. The z-score [10] was 0.743 (inactive), the z-score [11] was -0.146 and the z-score [12] was 0.164 (inactive). The z-score [13] was 0.224 (inactive), the composite z-score [14] was -0.54 (inactive) and the z-score [15] was 0.277 (inactive). For the same compound, the z-score [16] was -0.716 (inactive), the z-score [17] was 0.0426 (inactive) and the z-score [18] was -0.452 (inactive). For the same compound, the z-score [19] was 0.417 and the composite z-score [20] was 0.163.
Compound `COCCOC(=O)N1C(=O)[C@@]2(c3cc(C#Cc4ccc(OC)cc4)ccc31)[C@H](c1ccc(O)cc1)N1[C@H](c3ccccc3)[C@H](c3ccccc3)OC(=O)[C@H]1[C@@H]2C(=O)N1CCCCCCC1` has a z-score [1] of 0.403, a z-score [2] of 0.703 and a z-score [3] of -0.261. The z-score [4] was -1.08, the z-score [5] was -1.29 and the z-score [6] was -0.902. The z-score [7] was 1.18 (inactive), the z-score [8] was -0.464 and the z-score [9] was -0.414. The z-score [10] was -0.0155 (inactive), the z-score [11] was -0.113 and the z-score [12] was 0.603 (inactive). For the same compound, the z-score [13] was -0.431 (inactive), the composite z-score [14] was -0.15 (inactive) and the z-score [15] was 0.213 (inactive). For the same compound, the z-score [16] was 0.266 (inactive), the z-score [17] was -0.551 (inactive) and the z-score [18] was -0.341 (inactive). For the same compound, the z-score [19] was -0.332 and the composite z-score [20] was -0.158.
For `CN(C)C(=O)[C@]1(CCS(=O)(=O)c2ccccc2)N=C(c2ccc(OCCCO)cc2)O[C@@H]1c1ccccc1N=[N+]=[N-]`, the z-score [1] was 1.12, the z-score [2] was 0.503 and the z-score [3] was 0.591. For the same compound, the z-score [4] was -0.133, the z-score [5] was 0.517 and the z-score [6] was 0.621. For the same compound, the z-score [7] was -0.00563 (inactive), the z-score [8] was -1.18 and the z-score [9] was -0.809. The z-score [10] was -0.859 (inactive), the z-score [11] was -0.622 and the z-score [12] was -0.0799 (inactive). The z-score [13] was -0.99 (inactive), the composite z-score [14] was 1.05 (inactive) and the z-score [15] was 0.218 (inactive). For the same compound, the z-score [16] was 0.386 (inactive), the z-score [17] was 0.292 (inactive) and the z-score [18] was 0.393 (inactive). For the same compound, the z-score [19] was -1.01 and the composite z-score [20] was 0.273.
`[N-]=[N+]=Nc1ccccc1[C@H]1OC(c2ccc(OCCCO)cc2)=N[C@@]1(Cc1ccccc1)C(=O)N1CCCCC1` gave a z-score [1] of -0.127, a z-score [2] of -0.019 and a z-score [3] of -0.683. The z-score [4] was -3.09, the z-score [5] was -3.83 and the z-score [6] was -0.251. The z-score [7] was 1.44 (inactive), the z-score [8] was -1.15 and the z-score [9] was -2.77. The z-score [10] was -2.29 (inactive), the z-score [11] was -1.16 and the z-score [12] was -0.722 (inactive). For the same compound, the z-score [13] was -3.61 (inactive), the composite z-score [14] was -0.827 (inactive) and the z-score [15] was 0.603 (inactive). For the same compound, the z-score [16] was 1.97 (inactive), the z-score [17] was 0.359 (inactive) and the z-score [18] was 0.617 (inactive). For the same compound, the z-score [19] was -4.52 and the composite z-score [20] was 0.0197.
For `CN1C(=O)C2C=CC(C(O)c3cccc4ccccc34)N(N3CCCCC3)C2C1=O` (stereo not given), the z-score [1] was -0.866, the z-score [2] was -0.576 and the z-score [3] was -0.776. The z-score [4] was -1.21, the z-score [5] was -0.493 and the z-score [6] was -1.79. For the same compound, the z-score [7] was -1.53 (inactive), the z-score [8] was 0.776 and the z-score [9] was -0.382. The z-score [10] was 0.294 (inactive), the z-score [11] was -0.908 and the z-score [12] was 1.51 (inactive). For the same compound, the z-score [13] was -1.41 (inactive), the composite z-score [14] was -0.0243 (inactive) and the z-score [15] was -0.0625 (inactive). The z-score [16] was -0.334 (inactive), the z-score [17] was -0.619 (inactive) and the z-score [18] was -0.456 (inactive). The z-score [19] was -1.74 and the composite z-score [20] was 0.0077.
